In PubChem BioAssay (NCI) one finds growth inhibition data, which are given here for 21 compounds.

Experiment [1] in a line: NCI Yeast Anticancer Drug Screen. Data for the rad50 strain (AID 155).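 Note: 0% = growth of vehicle-only cultures of the same strain.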 Particulars: S. cerevisiae rad50 strain growth inhibition; at 50.0 µM; active compounds read high. In outline: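 Yeast carrying a defined DNA repair defect were exposed to test compounds, and growth was compared with vehicle-treated controls to give percent inhibition.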
Experiment [2] is described as follows: NCI Yeast Anticancer Drug Screen. Data for the mec2-1 strain (AID 157). Particulars: S. cerevisiae mec2-1 strain, at 50.0 µM, active compounds read high. In outline:
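Growth inhibition is read against vehicle-treated controls after compound exposure of the mec2-1 yeast strain, which is defective in DNA damage repair or cell cycle control.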

The nature of experiment [3]: NCI Yeast Anticancer Drug Screen. Data for the sgs1 mgt1 strain (AID 161).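 Note: 0% = growth of cultures given vehicle only.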 The note with it: S. cerevisiae sgs1 mgt1 strain, at 50.0 µM, active compounds read high. In outline:
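Growth of a repair-deficient yeast mutant was monitored after compound treatment and expressed as inhibition relative to vehicle-treated cultures.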

Experiment [4] can be described thus: NCI Yeast Anticancer Drug Screen. Data for the cln2 rad14 strain (AID 165).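 Note: 0% = growth equal to vehicle treated cultures.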 Particulars: S. cerevisiae cln2 rad14 strain, at 50.0 µM, active compounds read high. In outline: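 Growth inhibition, relative to vehicle-treated controls, is the read-out. The test organism is a yeast strain with defined genetic alterations, cln2 rad14.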
Experiment [5] is described as follows: NCI Yeast Anticancer Drug Screen. Data for the bub3 strain (AID 167). Particulars: S. cerevisiae bub3 mutant strain, at 50.0 µM, active compounds read high. The procedure, abridged:
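Compounds were applied to a genetically altered yeast strain carrying a cell-cycle control defect. Growth inhibition was scored against vehicle-treated controls.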

A short description of experiment [6]: NCI Yeast Anticancer Drug Screen. Data for the mlh1 rad18 strain (AID 175). The note with it: S. cerevisiae mlh1 rad18 strain growth inhibition; at 50.0 µM; active compounds read high. In outline:
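Cells of a genetically altered yeast strain, deficient in DNA damage repair, were treated with compound. Their growth was then compared with that of vehicle-treated cultures to give inhibition.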

The structures appear in SMILES notation. About 79,000 compounds went through this panel and 15% of them were active in at least one assay; those are over-represented in the sample as a whole. A number with no mark means an inactive call. Calls of active or inactive are those of the source. Cut-off read from the data, not from the text of the source: active = growth inhibition above about 70%; inactive = the rest.

As to `CC(=O)OCc1ccc2ccccc2c1`, the growth inhibition was -9.35% in experiment [1]; -29.7% in experiment [2]; -10.8% in experiment [3]; -3.2% in experiment [4]; -7.65% in experiment [5]; -14.7% in experiment [6].

As to `CC(=O)Nc1ccc(S(=O)(=O)NC2(C)C(=O)N(C)C(=O)N(C)C2=O)cc1`, the growth inhibition in experiment [1] was 32.2%; in experiment [2], 15.2%; in experiment [3], 14.2%; in experiment [4], 17.5%; in experiment [5], 3.15%; in experiment [6] it was 27.7%.

`COc1cccc2c1C(=O)c1c(C)c(C)c(C)c(C)c1-2`: the growth inhibition in experiment [1] was 3.3%; in experiment [2], 6%; in experiment [3] it was 3.05%; in experiment [4] it was -1.7%; in experiment [5], 14.6%; in experiment [6], -10.1%.

In the case of `CC(=O)OCC1OC(n2c(=O)n(-c3ccccc3)c(=O)c3ccccc32)C(OC(C)=O)C(OC(C)=O)C1OC(C)=O` (stereo unspecified), the growth inhibition is -12.8% in experiment [1]; 11.3% in experiment [2]; -7.9% in experiment [3]; 19.1% in experiment [4]; -6.85% in experiment [5]; 4.65% in experiment [6].

For `S=C(N/N=C\c1ccc(Cl)cc1Cl)Nc1ccc2cn[nH]c2c1`, the growth inhibition in experiment [1] was 20%; in experiment [2], 17.2%; in experiment [3] it was 28.2%; in experiment [4] it was -38%; in experiment [5], 2%; in experiment [6] it was 31.8%.

In the case of `Cc1ccccc1N1CCN(CC(O)Cc2ccccc2)CC1` (stereo unspecified), the growth inhibition in experiment [1] was 19.6%; in experiment [2], 10%; in experiment [3], 12.1%; in experiment [4], -6.85%; in experiment [5] it was 15.1%; in experiment [6], 21.1%.

In the case of `CC1=CCC(C(C)(C)NC(=O)c2ccccc2)C/C1=N/O` (stereo unspecified), the growth inhibition was -56.7% in experiment [1]; -43% in experiment [2]; -60.3% in experiment [3]; -49.2% in experiment [4]; -43.7% in experiment [5]; -66.5% in experiment [6].

On to `C[C@H]1C(=O)CCC2[C@]3(C)CCC4(CO)[C@@H]5CC(C)(C)C(=O)C[C@]5(C)CC[C@]4(C)C3CC[C@@]21C` (stereo partly specified), for which the growth inhibition in experiment [1] is -26.5%; in experiment [2], -25.6%; in experiment [3] it was -28.1%; in experiment [4], 3.35%; in experiment [5], -40.9%; in experiment [6] it was 0.4%.

With `O=C(c1ccc(CSc2ccc(Cl)cc2)o1)N1CCOCC1`, the growth inhibition in experiment [1] is 23.9%; in experiment [2], 12%; in experiment [3], 45.5%; in experiment [4], 24.2%; in experiment [5] it was 32.6%; in experiment [6], 26.6%.

As for `O=C1CC2CC1C1CCCC21` (stereo unspecified), the growth inhibition in experiment [1] was -32.5%; in experiment [2], -18.5%; in experiment [3], -56%; in experiment [4] it was -10.2%; in experiment [5] it was -31.4%; in experiment [6], -40.7%.

With `CC1CCCC(=O)CC1` (stereo unspecified), the growth inhibition in experiment [1] was 7.35%; in experiment [2] it was 9.85%; in experiment [3] it was -2.85%; in experiment [4] it was 16.3%; in experiment [5] it was -0.45%; in experiment [6], 6.5%.

On to `ClC1=C(Cl)C2(Cl)C3C(CC4C3C3(Cl)C(Cl)=C(Cl)C4(Cl)C3(Cl)Cl)C1(Cl)C2(Cl)Cl` (stereo unspecified), for which the growth inhibition was -7.65% in experiment [1]; -7.4% in experiment [2]; -2.75% in experiment [3]; -32.1% in experiment [4]; 0.15% in experiment [5]; -9.9% in experiment [6].

As to `CCc1cccc(CC)c1N1C(=O)C2C(C1=O)C1(Cl)C(Cl)=C(Cl)C2(Cl)C1(Cl)Cl` (stereo unspecified), the growth inhibition in experiment [1] was 37.4%; in experiment [2] it was 50.6%; in experiment [3], 65.4%; in experiment [4], 74.2% (active); in experiment [5], 61%; in experiment [6] it was 87.6% (active).

For `COC(=O)C(CC(=O)[C@H]1CC[C@H]2[C@@H]3CC[C@H]4C[C@@H](OC(C)=O)CC[C@]4(C)[C@H]3CC[C@]12C)OC(C)=O` (stereo partly specified), the growth inhibition in experiment [1] is 51.5%; in experiment [2], 40.9%; in experiment [3], 57.5%; in experiment [4], 53%; in experiment [5] it was -2.7%; in experiment [6], 44.2%.

With `O=P(OC1=NCCN1Cc1ccccc1)(OC1=NCCN1Cc1ccccc1)N1CC1`, the growth inhibition was 16.9% in experiment [1]; 5.6% in experiment [2]; 21.7% in experiment [3]; 32.4% in experiment [4]; 3.75% in experiment [5]; -6.2% in experiment [6].

Consider `CCCCCCCC/C=C\CCCCCCCCOC(=O)CC(O)C(=O)OCCCCCCCC/C=C\CCCCCCCC` (stereo unspecified), for which the growth inhibition in experiment [1] was -22.6%; in experiment [2], -4.05%; in experiment [3] it was -7.5%; in experiment [4], -22.9%; in experiment [5], -9.8%; in experiment [6], -17.2%.

For `S=C1CC(c2ccc(Cl)cc2)Sc2ccccc2N1` (stereo unspecified), the growth inhibition was -24.9% in experiment [1]; -5.6% in experiment [2]; -9.4% in experiment [3]; -0.95% in experiment [4]; -6.85% in experiment [5]; -31.4% in experiment [6].

As to `COC(=O)C1Cc2ccccc2C1=O` (stereo unspecified), the growth inhibition is -1.75% in experiment [1]; -13.2% in experiment [2]; -14.8% in experiment [3]; -40.5% in experiment [4]; -11.8% in experiment [5]; -6.45% in experiment [6].

Take `O=C(O)C(NCCCNC(C(=O)O)c1ccccc1)c1ccccc1` (stereo unspecified): the growth inhibition was 22.4% in experiment [1]; 14.2% in experiment [2]; 22.6% in experiment [3]; 37.6% in experiment [4]; 21.7% in experiment [5]; 19.1% in experiment [6].

Take `CC(C)(C)CC(CC(C)(C)C)C(=O)O`: the growth inhibition in experiment [1] is 28.9%; in experiment [2], -1.2%; in experiment [3] it was -3.5%; in experiment [4], 1.85%; in experiment [5] it was 4.05%; in experiment [6], 21.3%.

On to `CC(C)(C)c1ccnc(C(O)(C(F)(F)F)C(F)(F)F)c1`, for which the growth inhibition in experiment [1] is -3.4%; in experiment [2] it was -12.2%; in experiment [3], -12.2%; in experiment [4] it was -43.8%; in experiment [5], -7.75%; in experiment [6], -12.4%.
